Measurements published in paper PMC10668032, “Altered binding affinity of SIX1-Q177R correlates with enhanced WNT5A and WNT pathway effector expression in Wilms tumor”.
In all, about 33,000 sequences were measured (“e-score”: median about -0.053, highest 2% from about 0.38 on). The sample as a whole holds a higher share of the highest values than the screen did.

Each sequence was assayed against T1, SIX1 homeodomain (reference allele) (human, UniProt Q15475 108-198) (assay: universal protein binding microarray; Universal all-10-mer PBM (8x60K, AMADID 030236), 300 nM GST-tagged protein, Alexa Fluor 488 anti-GST; buffer, salt, pH and temperature not stated (as in Berger); high values mean tight binding). Settings: protein: ivt; tags: N-terminal GST; dsDNA, one strand shown.
T1 sequence: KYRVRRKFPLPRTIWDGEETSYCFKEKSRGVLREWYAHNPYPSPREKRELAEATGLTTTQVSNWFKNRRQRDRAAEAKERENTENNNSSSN
Method in brief: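 Homeodomains fused to GST were made by in vitro transcription/translation and measured by anti-GST western blot with a recombinant GST standard curve. At 300 nM final concentration, they were applied in duplicate to universal 'all 10-mer' protein binding microarrays (8×60K format).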
With AGGTGGAT the binding signal was 0.305 ± 0.034 E-score. For ATATCTTG, the binding signal was 0.271 ± 0.0944 E-score. Work on GATAAGGA yielded a binding signal of 0.183 ± 0.0109 E-score. GCGATCCA was tested, and the binding signal was 0.345 ± 0.0824 E-score. CGAATACC gave a binding signal of 0.233 ± 0.0485 E-score. ATACGTCC was tested, and the binding signal was 0.24 ± 0.0851 E-score. ATGATACG gave a binding signal of 0.48 ± 0.01 E-score. ATGGAGGA showed a binding signal of 0.155 ± 0.0279 E-score. AGATAGGG was tested, and the binding signal was 0.263 ± 0.0607 E-score. CGATACCC showed a binding signal of 0.4916 ± 0.00317 E-score. Work on CCATCTCG yielded a binding signal of 0.166 ± 0.114 E-score. Sequence ACGATCCC has a binding signal of 0.337 ± 0.0613 E-score. ATCACGAA showed a binding signal of 0.172 ± 0.0453 E-score. For TAAGTATA, the binding signal was 0.218 ± 0.0666 E-score. For GATTATGA, the binding signal was 0.205 ± 0.0352 E-score. Work on AAGGATCT yielded a binding signal of 0.267 ± 0.029 E-score. Work on TCAGCTCA yielded a binding signal of 0.162 ± 0.0286 E-score. Sequence ACGTATAG has a binding signal of 0.189 ± 0.0603 E-score. TATATCAA was tested, and the binding signal was 0.361 ± 0.0752 E-score. GAAACACC showed a binding signal of 0.189 ± 0.0066 E-score. Work on CTCCATCA yielded a binding signal of 0.157 ± 0.0276 E-score. ATCACCGA gave a binding signal of 0.251 ± 0.0115 E-score. CGAGTACC was tested, and the binding signal was 0.185 ± 0.0226 E-score. With CCATGAGA the binding signal was 0.242 ± 0.0275 E-score. Work on AGATACCT yielded a binding signal of 0.42 ± 0.0259 E-score. CGATGATC showed a binding signal of 0.379 ± 0.019 E-score. In the case of GGATCGCA, the binding signal is reported as 0.366 ± 0.0387 E-score. With ATCCTTGG the binding signal was 0.189 ± 0.0361 E-score. In the case of AACAGTAT, the binding signal is reported as 0.196 ± 0.107 E-score. In the case of ATCATGGC, the binding signal is reported as 0.209 ± 0.00482 E-score. Sequence CACCTATC has a binding signal of 0.266 ± 0.0455 E-score. GTATGATA showed a binding signal of 0.426 ± 0.00336 E-score. With AGTTGTAT the binding signal was 0.215 ± 0.0407 E-score. With CCCCGATA the binding signal was 0.347 ± 0.00347 E-score. Sequence AGCTCGAT has a binding signal of 0.227 ± 0.00607 E-score. CATAGATC was tested, and the binding signal was 0.249 E-score. AGAAGATC gave a binding signal of 0.231 ± 0.077 E-score. In the case of GTGTGATA, the binding signal is reported as 0.411 ± 0.0318 E-score. GATGAGAC showed a binding signal of 0.20672 ± 0.00017 E-score. GGATGAGA was tested, and the binding signal was 0.212 ± 0.0038 E-score. In the case of ACTGTATC, the binding signal is reported as 0.367 ± 0.00948 E-score. For AGGTGTAA, the binding signal was 0.165 ± 0.116 E-score. With GGCATATA the binding signal was 0.29 ± 0.00948 E-score. Sequence ATATCCTG has a binding signal of 0.394 ± 0.0206 E-score. Sequence GATACATA has a binding signal of 0.398 ± 0.0255 E-score. With CGGATTAA the binding signal was 0.351 ± 0.0739 E-score. ATACCAAC was tested, and the binding signal was 0.367 ± 0.0126 E-score. GGTATACA gave a binding signal of 0.3843 ± 0.00371 E-score. Sequence CGATGCAG has a binding signal of 0.21 ± 0.0529 E-score. ATGTATCG was tested, and the binding signal was 0.38 ± 0.0144 E-score. ACAAGGTA gave a binding signal of 0.192 ± 0.0136 E-score. Sequence AATCCATA has a binding signal of 0.214 ± 0.0274 E-score. GGATCGAC showed a binding signal of 0.297 ± 0.113 E-score. Work on AGGGGGAT yielded a binding signal of 0.376 ± 0.0175 E-score. ATTAATCG showed a binding signal of 0.16 ± 0.0622 E-score. CATCGATA gave a binding signal of 0.308 ± 0.015 E-score. Sequence ATAGCGGC has a binding signal of 0.194 ± 0.00861 E-score. CGGCGATA showed a binding signal of 0.3475 ± 0.00182 E-score. In the case of ACGCGATC, the binding signal is reported as 0.275 ± 0.00505 E-score. Sequence ACATAGTA has a binding signal of 0.205 ± 0.029 E-score. GATCTCGA was tested, and the binding signal was 0.221 ± 0.00099 E-score. GATCGGAA was tested, and the binding signal was 0.167 ± 0.0621 E-score. ACCTATCA showed a binding signal of 0.336 ± 0.0088 E-score. For CGATGACA, the binding signal was 0.18 ± 0.00711 E-score. GATCACAC showed a binding signal of 0.351 ± 0.0284 E-score. With ATATGGTC the binding signal was 0.277 ± 0.0141 E-score. For GATACTCA, the binding signal was 0.429 ± 0.0251 E-score. Work on ATCGCCCG yielded a binding signal of 0.198 ± 0.0602 E-score. In the case of ATCACCCA, the binding signal is reported as 0.308 ± 0.00677 E-score. In the case of AACGATAT, the binding signal is reported as 0.408 ± 0.0444 E-score. With GTATACAC the binding signal was 0.371 ± 0.00578 E-score. In the case of ATCGCACG, the binding signal is reported as 0.2071 ± 0.000375 E-score. For AGTGAGCC, the binding signal was 0.225 ± 0.0456 E-score. Work on CCATATCC yielded a binding signal of 0.424 E-score. ACAGATAT showed a binding signal of 0.356 ± 0.0703 E-score. CGGATCAG gave a binding signal of 0.443 ± 0.0116 E-score. AATTGATC showed a binding signal of 0.291 ± 0.0151 E-score. AGGATAAT showed a binding signal of 0.295 ± 0.036 E-score. ATCCATCG gave a binding signal of 0.246 ± 0.0374 E-score. For ATGGATCA, the binding signal was 0.383 ± 0.00801 E-score. AGTTGATC gave a binding signal of 0.23 ± 0.0154 E-score. With ATCGCTAG the binding signal was 0.279 ± 0.0337 E-score. CATGGTGA gave a binding signal of 0.225 ± 0.035 E-score. Work on ATACACAA yielded a binding signal of 0.232 ± 0.0214 E-score. For GTGATACA, the binding signal was 0.444 ± 0.0156 E-score. Work on ATCTCCGA yielded a binding signal of 0.258 ± 0.0265 E-score. TATCAACA showed a binding signal of 0.399 ± 0.0298 E-score. With TGGTGACA the binding signal was 0.156 ± 0.0327 E-score.
